Screens from PubChem BioAssay.
LANA DNA inh – KSHV C-LANA DNA binding inhibition; inhibition, % at 9 µM; hit rate 0.078% among 340,000; MBP-C-LANA/FAM-LBS DNA binding, fluorescence polarization;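 active = highest replicate inhibition at or above 60% at 9 µM, even if other replicates fall short; inactive = all replicates below 60% inhibition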;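 also: 0% = neutral control wells and 100% = 4 µM acridine orange control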
cardiac RTF act – cardiac RTF calcium sensitization; hit rate 0.24% among 340,000; AID 493008; activation, % at 7.2 µM; P19429+P45379; IANBD-labeled TnC RTF fluorescence at EC20 calcium; 0% EC20 calcium, 100% full calcium;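 active = activation above the mean over all tested compounds plus 3 SD, cut at about 30% in these data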;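 also: rise in fluorescence read as greater calcium sensitivity of cardiac thin filaments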
RTF Ca sens inh – cardiac RTF calcium desensitization | hit rate 0.12% among 340,000 | inhibition, % at 7.15 µM | P19429+P45379 | IANBD-labeled cardiac RTF, Ca2+ fluorescence;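 active = inhibition above the mean inhibition of all tested compounds plus 3 SD, cut at about 17% in these data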;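 also: assay run at fixed EC70 calcium of 1.6 mM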
IDE cell activ – boosts human insulin-degrading enzyme activity in HEK cells; P14735; FAbeta-B cleavage, fluorescence polarization; 0% vehicle, 100% cell-free pure enzyme wells; activation, % at 5.96 µM; hit rate 0.073% among 340,000; AID 493087;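 active = activation above the mean of all tested compounds plus 3 SD, set per screening campaign, cut at about 17% in these data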
Target sequence (P14735 whole entry, looked up): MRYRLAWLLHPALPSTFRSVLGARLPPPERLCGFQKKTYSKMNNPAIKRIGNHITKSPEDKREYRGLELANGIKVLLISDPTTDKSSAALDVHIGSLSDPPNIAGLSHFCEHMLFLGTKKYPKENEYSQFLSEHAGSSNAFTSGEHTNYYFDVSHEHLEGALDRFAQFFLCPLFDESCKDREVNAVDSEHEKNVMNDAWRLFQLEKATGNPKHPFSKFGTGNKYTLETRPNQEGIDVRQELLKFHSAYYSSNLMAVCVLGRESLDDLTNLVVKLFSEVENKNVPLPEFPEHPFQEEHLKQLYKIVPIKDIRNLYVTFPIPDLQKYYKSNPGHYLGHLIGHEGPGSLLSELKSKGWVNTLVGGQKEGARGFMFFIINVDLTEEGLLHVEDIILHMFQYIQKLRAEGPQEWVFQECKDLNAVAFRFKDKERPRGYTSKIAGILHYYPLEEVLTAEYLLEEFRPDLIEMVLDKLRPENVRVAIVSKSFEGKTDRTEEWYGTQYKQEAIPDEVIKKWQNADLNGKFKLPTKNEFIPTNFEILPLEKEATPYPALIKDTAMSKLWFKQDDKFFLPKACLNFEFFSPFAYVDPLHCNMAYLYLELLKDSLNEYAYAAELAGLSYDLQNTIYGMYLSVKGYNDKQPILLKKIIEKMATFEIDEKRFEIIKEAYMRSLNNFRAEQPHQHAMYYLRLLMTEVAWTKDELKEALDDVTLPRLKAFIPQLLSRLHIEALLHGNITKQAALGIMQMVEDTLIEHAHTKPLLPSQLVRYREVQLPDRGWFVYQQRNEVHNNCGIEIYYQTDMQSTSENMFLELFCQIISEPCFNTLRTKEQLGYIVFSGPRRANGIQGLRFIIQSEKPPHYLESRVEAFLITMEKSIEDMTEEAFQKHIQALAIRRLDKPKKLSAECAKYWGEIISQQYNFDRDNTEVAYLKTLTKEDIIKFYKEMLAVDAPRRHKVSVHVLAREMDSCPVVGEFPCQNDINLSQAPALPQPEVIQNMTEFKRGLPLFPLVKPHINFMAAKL
Keap1 Nrf2 FP – disrupts human Keap1 binding to Nrf2 peptide; Keap1 Kelch-Nrf2 peptide fluorescence polarization, 1536-well; inhibition, % at 9.4 µM; hit rate 0.15% among 340,000; AID 504523; in the data active = inhibition above about 12%;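 also: human Keap1 Kelch domain with fluorescein labeled Nrf2 9mer peptide probe; 0% = neutral control wells and 100% = peptide positive control; higher means more block of Keap1 binding to Nrf2 peptide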
IDE inh – cellular human IDE inhibition; HEK cells, FAbetaB cleavage, fluorescence polarization; inhibition, % at 5.59 µM; hit rate 0.41% among 320,000;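 active = percent inhibition above the average of all tested compounds plus 3 SD, set per screening campaign, cut at about 16% in these data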;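 also: IDE supplied by intact live HEK cells; FP after avidin binding of uncleaved biotin substrate so inhibition keeps polarization high; 0% = DMSO wells and 100% = 60 µM reference IDE inhibitor Ii1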
RTF Ca inh conf – confirmation of inhibitors of cardiac thin filament calcium sensitivity; inhibition, % at 7.15 µM; AID 504635; hit rate 8% among 360; shares compounds with RTF Ca sens inh; reconstituted cardiac thin filaments, calcium sensitivity fluorescence; in the data active = inhibition above about 18%
The depositor's hits bear a star; · = no result given; ! = not active in a repeat. Hits are enriched below; roughly 0.81% of the tested compounds scored in any of these assays.

SMILES	LANA DNA inh	cardiac RTF act	RTF Ca sens inh	IDE cell activ	Keap1 Nrf2 FP	IDE inh	RTF Ca inh conf
COc1ccc(S(=O)(=O)N2CCC(C(=O)NCc3ccccc3)CC2)cc1OC	0	2	-4	1	2	4	·
Nc1ncnc2oc(-c3ccco3)c(-c3ccco3)c12	1	-24	58*	2	-4	2	9
CCOC(=O)c1c(N)sc2c(OC)c(Br)ccc12	1	-8	21*	-4	-2	9	-6
CC(Sc1nc(=O)cc(N)n1CCc1ccccc1)C(=O)NCc1ccccc1 (stereo not drawn)	-1	-3	19*	8	0	4	-1
CCn1c(SCC(=O)c2ccccc2)nc2sc3c(c2c1=O)CCN(C)C3	-2	-2	1	8	-2	-1	·
Cc1cc(C)n(Cc2ccc(C(=O)N/N=C/c3ccc(-c4ccc([N+](=O)[O-])cc4)o3)o2)n1	2	-25	29*	2	4	-7	6
c1ccc(Cc2nnc(-c3ccccc3)o2)cc1	-3	-2	17*	4	4	-2	-1
Cc1cc(OCC(=O)NCC2CCC(C(=O)O)CC2)c2c(C)c(Cc3ccccc3)c(=O)oc2c1 (stereo not drawn)	0	4	-1	-2	-3	7	·
CC1(C)CC(=O)C2=C(C1)N(Cc1ccco1)C(=O)NC2(C(F)(F)F)C(F)(F)F	-2	-4	18*	3	0	6	-2
c1cnc2c(c1)ccc1cccnc12	-2	0	18*!	0	-1	0	-7
O=C(CSc1ccc(-c2nc3ccccc3[nH]2)cn1)Nc1ccc2c(c1)OCCO2	1	-1	21*	0	-2	-2	-3
CC(C)(CNS(C)(=O)=O)SCc1ccc(Cl)cc1	-1	2	17*	7	-3	3	-5
NNC(=O)c1ccc(COc2ccc3c(c2)CCC3)cc1	-1	2	17*	4	4	5	0
COc1ccc2c(c1)OC[C@H]1[C@H]2N2C(=O)[C@H](C)NC(=O)[C@@]2(C)[C@H]1c1ccccc1	2	-4	-19	1	1	0	·
COC(=O)c1cc2oc(C)cc2n1CC(=O)N(C)c1ccccc1	0	-2	17*	4	-2	-2	-3
CC(C)(C)NC(=O)C(c1ccc(-c2ccccc2)cc1)N(C[C@H]1CC[C@@H]([C@@H]2CC[C@H](CO)O2)O1)C(=O)c1cccc(Cl)c1 (stereo partly drawn)	-2	-2	-4	1	0	·	·
CCN(C(=O)COC(=O)c1ccc2[nH]c(C)c(C)c2c1)c1c(N)n(Cc2ccccc2)c(=O)[nH]c1=O	1	2	0	0	-8	·	·
Cc1ccc(-c2nnnn2-c2ccccc2C(=O)O)cc1	-1	3	0	3	-1	0	·
Cc1ccc(-c2csc(C3=C(O)CN(NC(=O)c4ccco4)C3=N)n2)cc1	0	3	-11	2	-6	-4	·
CCOC(=O)/C(C#N)=C1\C(=O)N(Cc2ccccc2)c2ccccc21	0	5	-10	-4	-2	12	·
O=C(Nc1ccc(N2CCOCC2)c(S(=O)(=O)Nc2ccccc2Cl)c1)c1ccc(F)cc1	0	-9	24*	4	0	-5	1
CCN1CCN(S(=O)(=O)c2ccc(Cl)c(C(=O)NC3CCCCC3)c2)CC1	2	-3	-9	1	-4	-10	·
CC(=O)Nc1cc(C(=O)N2CCc3ccccc3C2)ccc1Sc1ccc(C)cc1	0	-2	17*	3	0	1	-4
COc1ccc(CN(C)C2CCCCC2)c(C)c1C	0	-2	2	-2	-2	3	·
COc1ccccc1NS(=O)(=O)c1cc(NC(=O)c2sccc2C)ccc1N1CCCC1	-1	-5	25*	-1	-2	-2	3
SMILES	LANA DNA inh	cardiac RTF act	RTF Ca sens inh	IDE cell activ	Keap1 Nrf2 FP	IDE inh	RTF Ca inh conf
CCC(=O)OC1(C)C(=O)C2=COC(c3ccc(OC)cc3)=CC2=C(Br)C1=O (stereo not drawn)	7	-13	17*	0	-1	1	-2
CCC/C(C#Cc1cc(OC)cc(OC)c1)=C1/c2ccccc2C(=O)N1c1ccccc1	1	8	-5	1	-4	6	·
O=Nc1c(O)ccc2cc(S(=O)(=O)O)ccc12	5	-1	-4	2	5	·	·
CC(=O)N1CCC2(CC1)C(C#N)=C(N)OC1=C2C(=O)CC(C)(C)C1	2	-3	-1	2	-3	-1	·
COc1ccc2[nH]c3c(c2c1)CCNC3C1CC=C(C)CC1 (stereo not drawn)	-1	-3	-5	0	-2	-1	·
CC(=O)NC1(C(F)(F)F)C(=O)Nc2c1c(=O)[nH]c(=O)n2CC(C)C (stereo not drawn)	0	0	-4	3	-2	4	·
O=C(COC(=O)CCSc1ccc(Cl)cc1)NCc1ccccc1Cl	-2	-1	18*	7	1	4	-3
COC(=O)C1=C(C)N(Cc2ccccc2)C(=NCc2ccc(OC)cc2)N[C@H]1c1cccc(F)c1	-2	1	1	5	-2	3	·
CC(C)Cn1c(/C=C/c2ccco2)nc2ccccc21	1	8	18*	-1	-3	0	-5
CCOC(=O)c1c(OCCO)nn(-c2ccc(Cl)cc2)c1N	0	-2	4	-9	-2	8	·
Cc1cc(C)nc(NN2C(=O)/C(=C/c3ccccc3)SC2=S)n1	2	2	-2	-10	-7	-3	·
COc1cc(-c2nnc(SCc3cc(=O)oc4cc(O)c(O)cc34)o2)cc(OC)c1OC	8	-31	30*	-7	-3	-4	17*
COc1cc(CNC2CCCC2)cc(OC)c1	-1	-2	18*	3	1	3	-2
O=C(O)c1cc(O)c2c(c1)[C@@H]([C@H]1c3cc(C(=O)O)cc(O)c3C(=O)c3c(O[C@@H]4O[C@H](CO)[C@@H](O)[C@H](O)[C@H]4O)cccc31)c1cccc(OC3O[C@H](CO)[C@@H](O)[C@H](O)[C@H]3O)c1C2=O (stereo partly drawn)	9	-39	59*	3	-2	-1	112*
